# According to the supplement of paper PMC10849652:
# About 8,800 targets were measured; listed, in parts, are those with a hit and a random draw of the rest. About 0.5% of all pairs of compound and target were hits. A number with no mark means an inactive call.
# Assays:
# Assay in all cases: log2 fold change, soluble protein after heating vs DMSO (PISA); higher = thermal stabilisation; K562 lysate, 10 uM; active = over 0.2 and 3.5 SD of the protein, either way, in both replicates (recomputed)
# [1] = compound: CCn1c(C(=O)N(C2CC2)C2CC2)cc2c3c(ncn3C)c(Nc3cc(C)n(C)n3)nc21
# How it was run: (§1)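 A 30 min treatment with 10 μM compound was applied to crude K562 extract at 1 mg/mL protein in PBS pH 7.4 with 1 mM MgCl2. Heating for 3 min spanned 48°C-58°C, after which aliquots were pooled, adjusted to 0.5% NP-40 at 4°C and spun at 21,000xg for 90 min. TMTpro 16plex LC-MS/MS of the supernatant, with channel sums equalised, gave values recorded as log-two fold change in thermal stability against solvent controls, from duplicates.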
# saracatinib = compound: CN1CCN(CCOc2cc(OC3CCOCC3)c3c(Nc4c(Cl)ccc5c4OCO5)ncnc3c2)CC1 [saracatinib]
# How it was run: as §1
# [2] = compound: CCCS(=O)(=O)Nc1ccc(F)c(C(=O)c2c[nH]c3ncc(Cl)cc23)c1F
# How it was run: as §1
# volasertib = compound: CC[C@@H]1C(=O)N(C)c2cnc(Nc3ccc(C(=O)N[C@H]4CC[C@H](N5CCN(CC6CC6)CC5)CC4)cc3OC)nc2N1C(C)C [volasertib]
# How it was run: as §1
# vemurafenib = compound: CCCS(=O)(=O)Nc1ccc(F)c(C(=O)c2c[nH]c3ncc(-c4ccc(Cl)cc4)cc23)c1F [vemurafenib]
# How it was run: as §1
# [3] = compound: CC[C@@H]1C(=O)N(C)c2cnc(Nc3ccc(C(=O)NC4CCN(C)CC4)cc3OC)nc2N1C1CCCC1
# How it was run: as §1
# sotrastaurin = compound: CN1CCN(c2nc(C3=C(c4c[nH]c5ccccc45)C(=O)NC3=O)c3ccccc3n2)CC1 [sotrastaurin]
# How it was run: as §1
# barasertib = compound: CCN(CCCOc1ccc2c(Nc3cc(CC(=O)Nc4cccc(F)c4)[nH]n3)ncnc2c1)CCOP(=O)(O)O [barasertib]
# How it was run: as §1
# [4] = compound: CCn1cc(-c2ccnc3[nH]c(-c4cccc(CN(C)C)c4)cc23)c(-c2ccc(NC(=O)N(C)C)cc2)n1
# How it was run: as §1
# [5] = compound: CN1CCC(CNc2ccc3ncc(-c4cccc(OC(F)(F)F)c4)n3n2)CC1
# How it was run: as §1
# Sequence of UniProt P30622 (P30622 whole entry, looked up): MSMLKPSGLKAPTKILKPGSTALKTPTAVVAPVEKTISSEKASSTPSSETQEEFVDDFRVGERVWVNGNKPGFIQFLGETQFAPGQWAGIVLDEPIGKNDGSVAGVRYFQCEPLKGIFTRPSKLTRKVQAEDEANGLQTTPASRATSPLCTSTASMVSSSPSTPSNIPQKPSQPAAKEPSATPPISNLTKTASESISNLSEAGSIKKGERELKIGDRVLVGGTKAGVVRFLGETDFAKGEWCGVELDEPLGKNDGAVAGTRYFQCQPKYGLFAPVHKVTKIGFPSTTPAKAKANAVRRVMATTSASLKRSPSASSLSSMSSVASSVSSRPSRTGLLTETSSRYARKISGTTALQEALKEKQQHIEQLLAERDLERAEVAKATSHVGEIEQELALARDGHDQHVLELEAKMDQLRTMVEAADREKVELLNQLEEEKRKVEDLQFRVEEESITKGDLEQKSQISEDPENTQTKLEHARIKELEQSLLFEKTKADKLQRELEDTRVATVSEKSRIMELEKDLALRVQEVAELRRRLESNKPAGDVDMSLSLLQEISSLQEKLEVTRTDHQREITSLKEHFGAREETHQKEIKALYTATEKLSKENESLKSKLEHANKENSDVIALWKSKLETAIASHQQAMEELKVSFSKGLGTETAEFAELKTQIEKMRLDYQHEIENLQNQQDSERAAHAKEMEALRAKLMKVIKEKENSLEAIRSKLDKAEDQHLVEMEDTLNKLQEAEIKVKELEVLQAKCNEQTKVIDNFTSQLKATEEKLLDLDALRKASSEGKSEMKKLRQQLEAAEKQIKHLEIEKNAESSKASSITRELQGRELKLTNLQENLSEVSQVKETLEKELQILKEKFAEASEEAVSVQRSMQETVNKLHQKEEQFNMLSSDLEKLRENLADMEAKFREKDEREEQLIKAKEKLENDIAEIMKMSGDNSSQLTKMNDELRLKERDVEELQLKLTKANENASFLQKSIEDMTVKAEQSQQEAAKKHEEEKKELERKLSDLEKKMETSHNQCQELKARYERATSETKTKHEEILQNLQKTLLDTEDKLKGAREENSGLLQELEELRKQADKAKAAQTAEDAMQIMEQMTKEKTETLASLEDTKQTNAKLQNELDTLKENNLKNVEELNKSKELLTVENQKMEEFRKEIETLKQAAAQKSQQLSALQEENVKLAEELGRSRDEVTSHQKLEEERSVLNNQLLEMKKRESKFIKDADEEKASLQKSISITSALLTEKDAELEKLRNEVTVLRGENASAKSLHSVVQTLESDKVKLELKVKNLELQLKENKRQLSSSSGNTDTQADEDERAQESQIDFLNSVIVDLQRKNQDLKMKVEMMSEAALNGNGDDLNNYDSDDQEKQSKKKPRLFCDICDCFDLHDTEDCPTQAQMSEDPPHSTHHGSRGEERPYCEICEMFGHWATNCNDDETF
# Sequence of UniProt Q15398 (Q15398 whole entry, looked up): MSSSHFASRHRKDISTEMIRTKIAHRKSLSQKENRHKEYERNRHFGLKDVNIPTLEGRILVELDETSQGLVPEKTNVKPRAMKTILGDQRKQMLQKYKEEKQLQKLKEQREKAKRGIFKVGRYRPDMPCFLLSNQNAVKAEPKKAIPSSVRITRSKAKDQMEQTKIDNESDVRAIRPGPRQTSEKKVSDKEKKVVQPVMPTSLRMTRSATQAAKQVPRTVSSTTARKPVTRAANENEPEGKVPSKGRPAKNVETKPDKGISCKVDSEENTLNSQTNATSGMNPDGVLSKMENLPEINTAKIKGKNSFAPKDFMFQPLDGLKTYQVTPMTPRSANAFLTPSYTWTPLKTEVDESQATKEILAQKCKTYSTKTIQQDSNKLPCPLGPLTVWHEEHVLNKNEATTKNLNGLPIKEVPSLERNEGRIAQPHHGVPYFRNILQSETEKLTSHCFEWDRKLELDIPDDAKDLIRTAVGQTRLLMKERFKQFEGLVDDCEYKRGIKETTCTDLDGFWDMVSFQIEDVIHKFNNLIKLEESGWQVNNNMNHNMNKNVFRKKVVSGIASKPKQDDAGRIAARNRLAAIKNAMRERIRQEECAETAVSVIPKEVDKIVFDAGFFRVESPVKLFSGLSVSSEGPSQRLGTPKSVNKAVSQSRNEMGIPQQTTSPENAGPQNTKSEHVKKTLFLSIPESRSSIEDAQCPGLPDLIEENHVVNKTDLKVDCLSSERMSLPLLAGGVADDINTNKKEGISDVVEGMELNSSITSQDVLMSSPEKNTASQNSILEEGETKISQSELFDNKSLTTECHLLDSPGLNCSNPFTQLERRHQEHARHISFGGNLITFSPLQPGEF
# Sequence of UniProt Q9UJA2 (Q9UJA2 whole entry, looked up): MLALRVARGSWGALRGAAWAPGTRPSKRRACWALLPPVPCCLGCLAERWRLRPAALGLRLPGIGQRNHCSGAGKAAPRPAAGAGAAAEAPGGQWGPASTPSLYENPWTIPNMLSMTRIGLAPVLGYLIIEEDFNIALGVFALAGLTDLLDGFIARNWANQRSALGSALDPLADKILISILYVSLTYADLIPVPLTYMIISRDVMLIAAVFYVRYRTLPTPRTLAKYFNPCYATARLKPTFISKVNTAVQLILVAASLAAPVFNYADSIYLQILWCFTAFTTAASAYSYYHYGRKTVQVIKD
# Sequence of UniProt Q9Y600 (Q9Y600 whole entry, looked up): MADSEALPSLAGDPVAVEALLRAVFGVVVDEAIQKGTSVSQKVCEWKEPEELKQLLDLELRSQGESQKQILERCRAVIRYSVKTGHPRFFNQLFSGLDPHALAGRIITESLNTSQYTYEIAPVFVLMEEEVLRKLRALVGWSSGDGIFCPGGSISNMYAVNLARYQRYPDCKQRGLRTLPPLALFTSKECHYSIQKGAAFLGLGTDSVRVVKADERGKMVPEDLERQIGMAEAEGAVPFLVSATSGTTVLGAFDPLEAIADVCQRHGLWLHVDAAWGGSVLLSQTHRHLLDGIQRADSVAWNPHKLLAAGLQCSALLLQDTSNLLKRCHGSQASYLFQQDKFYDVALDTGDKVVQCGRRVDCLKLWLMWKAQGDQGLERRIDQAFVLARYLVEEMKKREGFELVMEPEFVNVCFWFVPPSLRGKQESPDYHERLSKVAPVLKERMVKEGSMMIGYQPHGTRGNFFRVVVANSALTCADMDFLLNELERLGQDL
# Sequence of UniProt Q9BSY9 (Q9BSY9 whole entry, looked up): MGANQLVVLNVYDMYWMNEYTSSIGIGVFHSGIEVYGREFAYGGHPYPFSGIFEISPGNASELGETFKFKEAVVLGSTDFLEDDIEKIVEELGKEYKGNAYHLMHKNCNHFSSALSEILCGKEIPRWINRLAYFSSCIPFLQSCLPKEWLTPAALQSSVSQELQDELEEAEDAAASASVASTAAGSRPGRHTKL
# Sequence of UniProt O94760 (O94760 whole entry, looked up): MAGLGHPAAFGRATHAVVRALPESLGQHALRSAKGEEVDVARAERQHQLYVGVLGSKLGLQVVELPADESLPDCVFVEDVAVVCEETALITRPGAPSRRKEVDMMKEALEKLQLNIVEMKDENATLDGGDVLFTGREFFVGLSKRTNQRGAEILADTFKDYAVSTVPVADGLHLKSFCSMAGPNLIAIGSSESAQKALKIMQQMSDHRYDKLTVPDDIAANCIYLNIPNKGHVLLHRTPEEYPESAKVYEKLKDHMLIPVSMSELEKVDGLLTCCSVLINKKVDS
# Sequence of UniProt P53355 (P53355 whole entry, looked up): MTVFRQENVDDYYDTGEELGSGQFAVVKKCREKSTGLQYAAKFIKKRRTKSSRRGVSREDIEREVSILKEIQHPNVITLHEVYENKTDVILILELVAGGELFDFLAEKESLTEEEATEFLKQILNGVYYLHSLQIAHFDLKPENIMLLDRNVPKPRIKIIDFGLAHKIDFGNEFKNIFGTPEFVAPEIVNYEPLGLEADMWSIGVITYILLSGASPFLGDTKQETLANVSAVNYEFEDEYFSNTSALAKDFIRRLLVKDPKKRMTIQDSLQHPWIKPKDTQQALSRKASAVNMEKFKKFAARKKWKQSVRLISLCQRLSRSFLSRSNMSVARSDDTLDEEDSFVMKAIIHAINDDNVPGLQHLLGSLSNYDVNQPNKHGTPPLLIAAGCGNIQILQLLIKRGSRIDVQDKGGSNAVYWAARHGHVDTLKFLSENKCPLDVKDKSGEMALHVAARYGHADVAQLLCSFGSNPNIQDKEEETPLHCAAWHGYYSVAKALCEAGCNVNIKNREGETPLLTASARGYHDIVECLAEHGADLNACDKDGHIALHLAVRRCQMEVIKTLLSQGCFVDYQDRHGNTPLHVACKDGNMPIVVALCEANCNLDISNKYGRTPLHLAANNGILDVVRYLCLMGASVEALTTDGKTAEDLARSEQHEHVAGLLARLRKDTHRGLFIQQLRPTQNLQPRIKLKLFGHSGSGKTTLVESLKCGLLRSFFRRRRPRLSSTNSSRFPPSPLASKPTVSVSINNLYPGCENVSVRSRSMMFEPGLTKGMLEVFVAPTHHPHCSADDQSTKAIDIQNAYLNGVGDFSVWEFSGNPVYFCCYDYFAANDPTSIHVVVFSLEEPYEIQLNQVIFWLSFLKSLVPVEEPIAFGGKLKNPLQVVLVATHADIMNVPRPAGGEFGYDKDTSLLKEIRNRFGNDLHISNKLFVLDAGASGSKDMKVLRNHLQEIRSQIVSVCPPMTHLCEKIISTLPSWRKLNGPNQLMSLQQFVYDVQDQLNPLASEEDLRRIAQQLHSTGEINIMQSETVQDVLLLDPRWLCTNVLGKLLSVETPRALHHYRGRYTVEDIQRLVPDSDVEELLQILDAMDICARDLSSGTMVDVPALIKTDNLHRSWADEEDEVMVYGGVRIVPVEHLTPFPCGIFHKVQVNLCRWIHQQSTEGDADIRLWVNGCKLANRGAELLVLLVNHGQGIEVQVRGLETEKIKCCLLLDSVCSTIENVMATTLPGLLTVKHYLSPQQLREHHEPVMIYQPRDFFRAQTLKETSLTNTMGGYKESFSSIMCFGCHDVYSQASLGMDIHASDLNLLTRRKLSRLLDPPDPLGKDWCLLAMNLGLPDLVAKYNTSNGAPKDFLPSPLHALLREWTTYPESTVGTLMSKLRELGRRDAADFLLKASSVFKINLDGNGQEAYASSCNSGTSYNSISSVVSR
# Sequence of UniProt Q8WXC6 (Q8WXC6 whole entry, looked up): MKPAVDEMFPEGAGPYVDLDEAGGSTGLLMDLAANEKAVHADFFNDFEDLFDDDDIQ
Target,log2 fold change [1],log2 fold change (saracatinib),log2 fold change [2],log2 fold change (volasertib),log2 fold change (vemurafenib),log2 fold change [3],log2 fold change (sotrastaurin),log2 fold change (barasertib),log2 fold change [4],log2 fold change [5]
CSNK1A1 isoform 3 (UniProt P48729),-0.199,-0.175,–,–,–,–,–,–,–,–
CSNK1G3 isoform 4 (UniProt Q9Y6M4),–,–,-0.238,0.111,–,–,–,–,–,–
COL12A1 (UniProt Q99715),–,0.063,0.178,-0.139,0.239,0.194,-0.233,–,–,–
DLGAP5 isoform 3 (UniProt Q15398),–,0.165,–,–,–,–,–,0.281,-0.165,-0.03
DNM2 isoform 4 (UniProt P50570),-0.014,-0.047,-0.001,-0.031,–,-0.018,-0.031,–,-0.153,0.021
DNA2 (UniProt P51530),0.051,0.008,–,–,-0.094,-0.053,0.073,–,0.03,0.022
CPLX1 (UniProt O14810),-0.074,0.893 (active),0.057,0.029,0.034,-0.026,–,–,–,–
DHRS13 (UniProt Q6UX07),0.077,-0.031,0.291,-0.274,–,–,0.095,0.236,–,–
DAPK1 isoform 3 (UniProt P53355),0.022,0.022,-0.203,-0.138,0.047,–,-0.039,–,0.138,-0.04
COX7B (UniProt P24311),-0.051,-0.062,-0.047,0.004,0.014,-0.01,-0.028,–,0.047,-0.013
DCTN1 isoform 4 (UniProt Q14203),-0.28,0.123,0.089,-0.019,0.07,0.139,-0.027,–,0.34,0.121
DESI2 (UniProt Q9BSY9),–,–,–,–,0.064,0.089,–,–,0.116,-0.113
CLIP1 isoform 2 (UniProt P30622),-0.04,0.028,0.112,0.055,–,0.073,-0.026,-0.083,-0.488,0.02
CYP4V2 (UniProt Q6ZWL3),-0.12,-0.076,-0.021,0.05,–,–,-0.17,-0.021,–,–
CHMP4A (UniProt H0YIN6),-0.495,0.201,0.049,0.024,–,–,-0.088,-0.012,-0.274,0.158
"CLIP1, A0A3B3ITA2",-0.015,–,–,–,-0.026,–,-0.021,–,-0.515,0.634 (active)

Target,log2 fold change [1],log2 fold change (saracatinib),log2 fold change [2],log2 fold change (volasertib),log2 fold change (vemurafenib),log2 fold change [3],log2 fold change (sotrastaurin),log2 fold change (barasertib),log2 fold change [4],log2 fold change [5]
CXCL14 (UniProt O95715),–,–,–,–,0.252,0.189,–,0.079,–,–
CORO7 (UniProt P57737),-0.025,0.166,–,–,-0.143,0.089,0.137,–,0.321,0.165
COPS9 (UniProt Q8WXC6),-0.197,–,-0.075,0.062,–,–,–,–,–,–
CIC (UniProt I3L1Q4),–,–,–,–,–,–,–,-0.169,–,–
DDAH1 (UniProt O94760),0.061,-0.308 (active),0.071,0.068,0.054,0.04,-0.022,–,-0.068,-0.051
CRLS1 (UniProt Q9UJA2),0.017,–,0.063,0.005,–,–,-0.008,0.014,0.022,-0.301
CYP2S1 isoform 2 (UniProt Q96SQ9),0.063,0.017,0.136,0.038,0.062,0.119,0.081,–,–,–
DALRD3 (UniProt Q5D0E6),–,–,-0.025,-0.041,-0.033,-0.095,–,–,0.003,0.144
CSDE1 isoform 3 (UniProt O75534),0.113,–,-0.014,-0.193,–,–,0.07,0.05,-0.064,-0.104
DONSON (UniProt Q9NYP3),-0.036,0.013,0.017,0.026,–,–,0.016,-0.03,-0.026,-0.206
CNK3/IPCEF1 isoform 2 (UniProt G9CGD6),0.078,0.053,–,–,-0.062,0.056,–,–,-1.81 (active),0.506
COL6A3 (UniProt P12111),0.086,-0.039,–,–,–,–,0.031,0.347,0.254,-0.19
DDR1 isoform 5 (UniProt Q08345),0.013,-0.142,–,–,–,0.064,-0.019,0.169,0.043,-0.479 (active)
CSRP2 (UniProt Q16527),–,–,–,–,–,0.052,-0.351 (active),0.078,0.09,0.126
CSAD isoform 3 (UniProt Q9Y600),0.001,–,–,–,–,–,-0.003,0.456 (active),–,–
